Here are results for 40 sequences from the supplement of paper PMC6555819.

This assay has as its system THRa homodimer (NR concentration 90 nM). The assay can be described thus: PBM binding z-score (relative to random genomic background probes); higher = stronger binding; sequences stand for … in GC…GCGATTGACAGCGTAGAATGAAGG
The procedure, abridged:
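On custom Agilent 4×180K arrays, double-stranded probes with 34-nt variable regions carried direct-repeat seeds, single-nucleotide variants, half-site ablations or random human genomic background. Ligand-free nuclear receptor dimers were applied for 1 h, and binding was read with antibodies against each partner (one per run). Binding z-scores come from regression-normalized fluorescence, with the random background probes as reference.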
The sequence GCGACTGGGGCAAAGCAGGTTACCATGAGGTTGG yielded a PBM binding z-score of -0.00664.

GCTAGTTGGTCACTAAAAGGTCACACACCGGTCG came in with a PBM binding z-score of 1.7.

As for ATCTCTAGGTAACAAGTGCAGTGAAAGAGAGGAC, the PBM binding z-score turned out to be 0.468.

As to CCTACTGGGCCATCTGGTCATTGATATCAACGTT, the PBM binding z-score amounted to 0.0962.

Turning to ATCTCTAGGTAAAAGTTCAGTGGATCCCGAGGAT, the PBM binding z-score was 0.272.

The sequence CGTCAAAGTTCAACTAAAGTAACGTAAAGCACGC returned a PBM binding z-score of 0.0523.

Sequence ACTAGCAGGCCAAGTTTGGGTGACTCAAACAAAG registered a PBM binding z-score of -0.161.

CCTGCTAGGTCATGGTCAGCAAATCTACAGTATG: the PBM binding z-score was found to be 1.37.

As for ACAGACAGGTGATGCAGGTAACTCAGGCTATCAT, the PBM binding z-score is -0.0382.

On to TCTGCTAGGTCAACGATGGTTAGCTAATCTGCTA, for which the PBM binding z-score was 0.466.

ATCAAAAGGTCGACGAGGTGAGTATACACCGTTT came in with a PBM binding z-score of 1.05.

GCTGCTAGGTCAACTGATGGTCAGCCAAAGCTCG: the PBM binding z-score was 0.852.

For CGTCCAAGGTCAATGCCAGGTCAGTGAAAGCATT, the PBM binding z-score is 3.6.

Consider GCTTACGGGTCAAAGGTTATATCATGAATAGAAT, for which the PBM binding z-score was 0.113.

TCTAGGTGGTCACGGAGGTCACACACGACGGGTA: the PBM binding z-score stood at 2.2.

CGTCCAATGTCAAAGGTCAGTGAAGAGATGACGG came in with a PBM binding z-score of 0.388.

Sequence CCTTACGGGTCACTCCAGGTTATAGGATCGGAGT displayed a PBM binding z-score of 0.641.

For GTACCAATGTGAATAGGTCGTTGATGAGTAGGCG, the PBM binding z-score was -0.677.

ACTAGCAGGCCAAGTATGGGTCACTCAAACAAAG: the PBM binding z-score is -0.26.

Regarding CGTCCAAGGTCAGAGATGTCAGTGAATGCCGAGT, the PBM binding z-score is 1.9.

In the case of GCGACTGCGGCATCAGCAGGTTACCATAACTTAA, the PBM binding z-score was found to be 0.0125.

The sequence TCTTGTAGCTCAATAGAGGTTAAGAAAGTGCGCT yielded a PBM binding z-score of -0.704.

In turn, CAGCCTAGGTCAGGGCCAGTACAGGAGGAACGTT showed a PBM binding z-score of 0.539.

As for TCTGACAGGTGAAGGTAACTCAGGTACGCAGTCG, the PBM binding z-score was 0.158.

TCTGGTAGATCAAGCAGGTTAAGAAAGCCTGAGT came in with a PBM binding z-score of -0.796.

Turning to ATACCAAGGTGATCGTGAGGTGGTTGATACTAAC, the PBM binding z-score stood at 0.979.

TCTCGGAGGACACGAAGATCAGAGCTTTCCAGAG yielded a PBM binding z-score of 0.242.

Sequence TTACCAAGGTGAAAGGTCGTTGATGCACGCCTTG displayed a PBM binding z-score of 0.838.

CAAACTAGGTCCCCGGAAGGTCAAAGTCCGCATG had a PBM binding z-score of 1.33.

As for CCTACTGGGACACGAAAGGTCATTGATTCAGTGA, the PBM binding z-score is 1.35.

In turn, ATACCAAGGTAATCGTGAGGTCGTTGATACTAAC yielded a PBM binding z-score of 2.64.

CAAACTAGGTCACCGGAAGGTCAAAGTGCGCATG: the PBM binding z-score was 3.05.

For TGTTGTAGATCAACAGGAGGTTAAGAAAGATCGA, the PBM binding z-score is -0.492.

For TCGAGTAGGTTAGAGGCATTCAGAATGGCGTCGA, the PBM binding z-score is -1.15.

As for CAGACAGGGTCAGCTAGGCCAGAGTAGGGACGGC, the PBM binding z-score is 0.505.

Consider GCGACTGGGGCATCAGCGGGTTACCATAACTTAA, for which the PBM binding z-score is -0.267.

Regarding CCTACTGGGCCAGGGTCATTGATCAGTCAAAGCA, the PBM binding z-score came to 0.841.

Sequence ATATGTAGGTTAGGTGGGGTCATTCAGACTAGGC registered a PBM binding z-score of 3.72.

For GCAGACAGGTGACACGCAGGTAACTCAGGGTGGC, the PBM binding z-score is -0.377.

Turning to CCTACTGGGCCAAGAAGGTCATTGATGCCGATAA, the PBM binding z-score worked out at 0.355.
